According to PubChem BioAssay (NCI):
About 83,000 compounds went through this panel and 20% of them were active in at least one assay; those are over-represented in the sample as a whole.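 Cell lines were cultured in 96-well plates, exposed to a single compound concentration, and assessed for percent growth 48 hours later.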 Unmarked numbers belong to inactive results. Calls of active or inactive are those of the source. How the source made its calls: active means growth percent below 10; inactive means the rest.

These compounds were tested on UACC-257 melanoma (assay: NCI-60 one-dose screen, 48 h (100 = growth as untreated, 0 = no growth, -100 = all killed)). Conditions: 10 µM unless noted.
Compound `Clc1cccc(Cl)c1Nc1ccc2nnc(-c3ccncc3)n2n1` has a growth of 97.8%. In the case of `CC(=O)Nc1ccc(Sc2ccc([N+](=O)[O-])o2)cc1`, the growth is reported as -43.4% (active). `COc1ncnc2c1ncn2C/C(Br)=C(\Br)CCl` was tested, and the growth was -40.5% (active). `O=C1c2ccccc2C(=O)c2c(Nc3ccc(CCO)cc3)ccc(O)c21` was tested, and the growth was 101%. `COc1ccccc1CNCCCCCCCCCCCCN1C(=O)c2ccc3c4c(ccc(c24)C1=O)C(=O)N(CCCCCCCCCCCCNCc1ccccc1OC)C3=O` showed a growth of 113%. `CC(C)OC1=C(Cl)C(=O)c2ccccc2C1=O` gave a growth of 89.6%. `CCCCCn1c(=N)n(CC(O)COc2cccc(C)c2)c2ccccc21` (stereo unspecified) was tested, and the growth was -19.6% (active). In the case of `CC1SC(c2cccc(Oc3ccccc3)c2)N(CCc2cccs2)C1=O` (stereo unspecified), the growth is reported as -45.1% (active). Work on `COc1ccc(-c2csc3c2-n2cccc2C3=O)cc1O` yielded a growth of 43.8%. With `O=C1NC(=O)C(CSc2ccccc2)(c2ccccc2)N1` (stereo unspecified) the growth was 93.6%. `Fc1ccccc1Nc1ccc2nnc(-c3ccncc3)n2n1` was tested, and the growth was 105%. With `COCCOC1=C(Cl)C(=O)c2ccccc2C1=O` the growth was -17.3% (active). Compound `CCN1CCN(C(=S)SCC(=O)Nc2nc3ccc(OC)cc3s2)CC1` has a growth of 117%. `Oc1ccccc1/C=N/Nc1nc2ccccc2s1` gave a growth of 58.7%. For `Oc1ccc2ccccc2c1C1NN=C(c2ccccc2)S1` (stereo unspecified), the growth was -6.81% (active). For `O=c1c2c(=NCCN3CCCC3)cc3c(=O)n(CCCN4CCOCC4)c(=O)c4ccc(c(O)n1CCCN1CCOCC1)c2c4-3`, the growth was -14.3% (active).
